Giardia killer: Giardia lamblia killing | Giardia lamblia trophozoite viability | activity change, % at 7.66 µM, hits read low | 0.15% of 340,000 active; in the data active = activity change below about -80%; inconclusive = between about -30% and that limit;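 note: parasites exposed to compound for two days anaerobically before the ATP read; % is set by controls: 0 for no effect and ±100 for the full control effect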
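Luminescence from cellular ATP indicates surviving trophozoites (100 cells/well) following 48 hrs anaerobic compound treatment at 37 deg C; signal develops 15-30 min at room temperature.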
RORgamma inh: inhibitors of mouse ROR gamma transcriptional activity. P51450. Drosophila S2 Gal4-RORgamma UAS-luciferase reporter, 20 h. Potency, µM (doses to about 53.6 µM), for the others: at the highest dose activity change, negative = inhibition, hits mostly inhibitors. 5.4% of 310,000 active; note: potency is the fitted concentration of half-maximal effect; % is set by controls: 0 for no effect and ±100 for the full control effect; nearly all actives have a fitted effect of over 60% in size
Target sequence (P51450 whole entry, looked up, the tested form may be a part): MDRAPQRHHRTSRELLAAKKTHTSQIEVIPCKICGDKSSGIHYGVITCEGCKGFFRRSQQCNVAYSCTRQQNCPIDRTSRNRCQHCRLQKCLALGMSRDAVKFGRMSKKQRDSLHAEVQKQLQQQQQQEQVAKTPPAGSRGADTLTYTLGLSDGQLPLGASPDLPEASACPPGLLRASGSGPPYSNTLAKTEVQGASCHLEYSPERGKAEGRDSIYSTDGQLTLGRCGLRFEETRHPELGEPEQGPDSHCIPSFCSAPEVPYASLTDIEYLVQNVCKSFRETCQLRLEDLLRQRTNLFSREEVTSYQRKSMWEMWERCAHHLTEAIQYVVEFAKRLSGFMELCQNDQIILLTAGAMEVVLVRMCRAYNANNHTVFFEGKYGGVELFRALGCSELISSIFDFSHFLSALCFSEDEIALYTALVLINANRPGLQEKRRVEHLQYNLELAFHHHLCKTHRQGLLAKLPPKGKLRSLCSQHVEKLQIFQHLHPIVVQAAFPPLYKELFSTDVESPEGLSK
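Read-out: Photinus luciferase luminescence; inhibitors lower reporter signal. Insect Schneider cells with Gal4-ROR gamma fusion under metallothionein promoter, UAS reporter; 700 uM final copper sulfate induction, 20 hr, ambient temperature.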
p53 reactivation: re-activators of mutant p53. H1299 p53-A138V BP100-luciferase reporter, luminescence, 24 h. Potency, µM (top dose mostly 92.2 µM), without a hit: top-dose activity change, positive = activation, actives largely listed as activators. 0.063% of 320,000 active. AID 504706; note: potency is the fitted concentration of half-maximal effect; % of control where 0% means no effect; nearly all actives have a fitted effect of over 45% in size
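p53-null H1299 cells stably carrying temperature-sensitive p53-A138V and a BP100-luciferase reporter were pinned with compounds (4-point, 1:5 series) and held 24 hrs at 37 deg C. Luminescence was read 10 min after detection reagent.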
BRCA1 expr up: activators of BRCA1 expression | MCF7-BRCA1-FFLuc reporter, luminescence, 48 h; response scale: scaled: vehicle 0%, 10 µM genistein 100% | Potency, µM (highest dose often 46.1 µM), for inactives: at the highest dose activation, usual class: activators | 1.1% of 380,000 active; note: potency is the fitted concentration of half-maximal effect; nearly all actives have a fitted effect of over 80% in size
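MCF7-BRCA1-FFLuc, 2000 cells/well; 2 h attach, 37 °C/5% CO2; compound 48 h; luciferase substrate 15 min; luminescence end-point. Norm. to genistein 10 microM max activation and DMSO; concentration-response curves fitted.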
ELG1 DNA repair: blocks ELG1-dependent DNA repair in HEK293T cells; Potency, µM (top dose mostly 46.1 µM), for the others: at the highest dose activity change, negative = inhibition, usual class: inhibitors; HEK293T ELG1-luciferase reporter, luminescence, 16 h; DNA damage induced by 5-fluorouridine; 2.3% of 330,000 active; note: potency is the fitted concentration of half-maximal effect; % is set by controls: 0 for no effect and ±100 for the full control effect; nearly all actives have a fitted effect of over 55% in size
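In this reporter screen, reduction of luminescence relative to DMSO vehicle indicated activity. Compounds and 5-fluorouridine were added together to 2,000 cells per well, incubated for 16 hr at 37 °C, then developed with ONE-Glo.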
Gal4-VP16 FLuc: inhibits Gal4-VP16 luciferase reporter, ROR gamma counter-screen | Drosophila S2 Gal4-VP16 UAS-luciferase, luminescence, 20 h | Potency, µM (doses to about 53.6 µM), for the others: at the top dose activity, negative = inhibition, most hits filed as inhibitors | 3.5% of 310,000 active | AID 2546;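 note: Gal4-VP16 expression switched on by copper sulfate through the metallothionein promoter; potency is the fitted concentration of half-maximal effect; % is set by controls: 0 for no effect and ±100 for the full control effect; nearly all actives have a fitted effect of over 50% in size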
ELG1 FLuc counter: luciferase inhibition in cell-free luciferin readout for ELG1 hits; shares compounds with ELG1 DNA repair; cell-free firefly luciferase luminescence counter-screen, ViewLux; Potency, µM (doses to about 46.1 µM), without a hit: at the highest dose activity change, negative = inhibition, usual class: inhibitors; 3% of 350 active; AID 624247; note: potency is the fitted concentration of half-maximal effect; % is set by controls: 0 for no effect and ±100 for the full control effect
ELG1-Luc inh: inhibits ELG1-dependent DNA repair in HEK293T cells, confirmed; shares compounds with ELG1 DNA repair; HEK293T ELG1-luciferase levels, luminescence; cells co-treated with 5-fluorouridine; Potency, µM (highest dose often 46.1 µM), without a hit: at the top dose activity change, negative = inhibition, hits mostly inhibitors; 68% of 670 active; AID 624248; note: potency is the fitted concentration of half-maximal effect; % is set by controls: 0 for no effect and ±100 for the full control effect; nearly all actives have a fitted effect of over 55% in size
ELG1-Luc MMS: confirmation of human ELG1 repair inhibitors, MMS stimulated; HEK293T luciferase-tagged ELG1 level, MMS stimulated; Potency, µM (doses to about 46.1 µM), inactives show at the top dose activity change, negative = inhibition, usual class: inhibitors; 53% of 670 active; AID 624249; shares compounds with ELG1 DNA repair; note: potency is the fitted concentration of half-maximal effect; % is set by controls: 0 for no effect and ±100 for the full control effect; nearly all actives have a fitted effect of over 60% in size
ELG1 5-FU: confirmation of ELG1 repair inhibitors: viability with 5FU. Potency, µM (highest dose often 46.1 µM), without a hit: at the highest dose activity change, negative = viability loss, actives largely listed as cytotoxic. shares compounds with ELG1 DNA repair. cell viability with 5-FU, ELG1-dependent repair. 670 tested, under 10 active. AID 624250;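 note: ELG1-luc HEK293T cells cotreated with 5-fluorouridine at 10 µM final; potency is the fitted concentration of half-maximal effect; viability measured 16 h after compound addition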
ELG1 MMS cell: confirmation of ELG1 repair inhibitors: viability with MMS. shares compounds with ELG1 DNA repair. Cell viability with MMS, ELG1-dependent DNA repair. Potency, µM (doses to about 46.1 µM), for inactives: top-dose activity change, negative = viability loss, actives largely listed as cytotoxic. 33% of 670 active. AID 624251;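 note: ELG1-luc HEK293T cells co-treated with 10 µM MMS; potency is the fitted concentration of half-maximal effect; viability read 16 h after compound addition; % is set by controls: 0 for no effect and ±100 for the full control effect; nearly all actives have a fitted effect of over 60% in size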
Cell viab unstim: unstimulated viability counter-screen for ELG1 repair hits. shares compounds with ELG1 DNA repair. 8% of 900 active. cell viability counter-screen, unstimulated, luminescence. Potency, µM (doses to about 45.9 µM), without a hit: at the highest dose activity change, negative = loss of viability, most hits filed as cytotoxic. AID 624252;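 note: potency is the fitted concentration of half-maximal effect; compound exposure lasted 16 hours before reading; % is set by controls: 0 for no effect and ±100 for the full control effect; nearly all actives have a fitted effect of over 55% in size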
FLuc biochem: counter-screen for ELG1 repair inhibitors: firefly luciferase inhibition; shares compounds with ELG1 DNA repair; purified firefly luciferase, luminescence counter-screen; Potency, µM (top dose mostly 57.5 µM), for the others: at the highest dose activity, negative = inhibition, actives largely listed as inhibitors; 10% of 350 active; AID 624253; note: potency is the fitted concentration of half-maximal effect; % is set by controls: 0 for no effect and ±100 for the full control effect
An asterisk follows results filed as active; ? = inconclusive; . = not tested or not shown; ! = not confirmed by another sample. Rows were chosen to be rich in hits. Some 7.6% of all compounds tested hit in one or more screens of this group. Unless noted, calls come from the whole dose curve; as a rule, active = well fitted curve in the direction sought with a large enough effect; inconclusive = small, poorly fitted or top-dose-only effect, or another doubt; inactive = no such curve, though single readings can be large; an effect the other way counts as inactive or inconclusive.

SMILES	Giardia killer	RORgamma inh	p53 reactivation	BRCA1 expr up	ELG1 DNA repair	Gal4-VP16 FLuc	ELG1-Luc inh	ELG1-Luc MMS	ELG1 5-FU	ELG1 MMS cell	Cell viab unstim	others
CC(=O)c1cn(CC(=O)Nc2ccc(C)c(C)c2)c2ccccc12	-14.6	?	-6.0%	-26.0%	2.06µM*	-0.8%	-10.2%	?	-4.0%	?	-4.3%
CC1=C(C(=O)OCc2ccc3c(c2)OCO3)C(c2ccccc2OCc2ccccc2)NC(=O)N1 (stereo not drawn)	7.8	7.9%	-5.9%	-37.4%	16.4µM*	-6.3%	22.3µM*	?	1.5%	-12.2%	?	ELG1 FLuc counter=-7.5%;FLuc biochem=-7.5%
COc1ccc(/C=C2\SC(=O)N(CCC(=O)N3CCCCC3)C2=O)cc1OC	-10.0	-2.3%	-2.5%	-32.2%	0.2%	-13.1%	.	.	.	.	.
COc1ccc(Cl)cc1NC(=O)C(C)OC(=O)c1ccc(NS(=O)(=O)c2ccc3[nH]c(=O)[nH]c3c2)cc1 (stereo not drawn)	19.6	31.6%	-9.4%	-11.1%	2.91µM*	0.9%	2.81µM*	3.0%	?	-2.4%	-4.9%
COc1ccc(C2CC(=O)Nc3ccccc3S2(=O)=O)cc1OC (stereo not drawn)	0.1	5.0%	-1.6%	-5.8%	-19.4%	-2.8%	.	.	.	.	.
CC(=O)c1cccc(NS(=O)(=O)N2CCOCC2)c1	17.4	-3.3%	-6.4%	-16.7%	7.6%	-1.9%	.	.	.	.	.
C=C(C)COc1ccc(-c2ncncc2-c2ccc(Br)cc2)c(O)c1	12.5	-34.2%	-3.0%	-35.8%	3.0%	-23.8%	.	.	.	.	.
c1ccc(CC2CCN(c3ncnc4sccc34)CC2)cc1	20.3	10µM*	-1.3%	-3.0%	1.64µM*	3.98µM*	23.1%	1.58µM*	-10.2%	1.99µM*	?	ELG1 FLuc counter=30.9%;FLuc biochem=?
O=C(Cn1nnc(-c2ccc(F)cc2)n1)Nc1cccc(S(=O)(=O)N2CCCC2)c1	3.8	.	-0.7%	-22.9%	?	.	.	.	.	.	.
